Hits are enriched below; roughly 2.3% of the tested compounds scored in any of these assays.
HTT cytoprotect – qHTS Multiplex Assay to Identify Dual Action Probes in a Cell Model of Huntington: Cytoprotection (ATP); 0.14% of 230,000 active; AID 1471, 2008; PC12 HTT-Q103 induced, cytoprotection, ATP luminescence, 40 h; Potency, µM (series often up to 56.4 µM), hits mostly activators; note: nearly all actives have a fitted effect of over 45% in size
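Cells were plated at 1500 per well in phenol red-free DMEM with 5% equine and 5% calf serum. Tebufenozide (100 nM final) and compounds were added, then ATPlite reagent, and luminescence was read.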
HTT aggregate – qHTS Multiplex Assay to Identify Dual Action Probes in a Cell Model of Huntington: Aggregate Formation (GFP) | 1.1% of 220,000 active | PC12 HttQ103-GFP aggregates, Acumen cytometry, 40 h | AID 1688, 2009 | Potency, µM (highest dose often 46.1 µM), most hits filed as inhibitors; note: nearly all actives have a fitted effect of over 60% in size
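Compounds (qHTS titration) were added to PC12 cells expressing an ecdysone-driven HTT exon 1 Q103–GFP fusion after induction with 100 nM tebufenozide. Aggregate formation was measured as GFP objects in cell lysates.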
Coupling enz – qHTS Assay for Inhibitors of Fructose-1,6-bisphosphate Aldolase from Giardia Lamblia: Coupling assay counterscreen | coupling enzyme system counterscreen, AmpLite Red fluorescence | activity change, negative = inhibition, % at 58.2 µM, hits read low | 0.67% of 290,000 active | AID 2472, 2010; in the data active = activity change below about -30%
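Compounds tested against the coupling enzymes alone at 57.5 uM final; readout was AmpLite Red fluorescence (525/598 nm) after 20 min at RT.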
VDR inh – Inhibitors of the vitamin D receptor (VDR): qHTS. Vitamin D3 receptor (Homo sapiens), P11473. VDR-SRC2-3 peptide fluorescence polarization, 2 h. Potency, µM, most hits filed as inhibitors. 0.93% of 400,000 active
Target sequence (P11473 whole entry, looked up): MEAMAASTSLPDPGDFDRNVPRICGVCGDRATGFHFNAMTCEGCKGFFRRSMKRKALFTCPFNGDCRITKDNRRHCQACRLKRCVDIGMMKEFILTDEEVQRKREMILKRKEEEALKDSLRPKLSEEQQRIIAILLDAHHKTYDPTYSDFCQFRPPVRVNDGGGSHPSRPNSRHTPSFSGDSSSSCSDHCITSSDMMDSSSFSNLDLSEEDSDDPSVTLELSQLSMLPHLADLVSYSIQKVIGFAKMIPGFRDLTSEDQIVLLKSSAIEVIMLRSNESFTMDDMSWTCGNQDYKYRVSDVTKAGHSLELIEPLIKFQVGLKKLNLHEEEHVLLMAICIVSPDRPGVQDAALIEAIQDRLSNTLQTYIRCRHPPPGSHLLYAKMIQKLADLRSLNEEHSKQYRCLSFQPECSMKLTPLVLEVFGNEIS
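Signal is fluorescence polarization, reporting how far test compounds block the interaction of VDR with the SRC2-3 coregulator peptide after a 2 h room-temperature incubation.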
RGS12 GoLoco inh – qHTS Assay for Inhibitors of RGS12 GoLoco Motif Activity (Red Fluorophore) | Guanine nucleotide-binding protein G(i) subunit alpha-1 (Homo sapiens), P63096 | Gai1:RGS12 GoLoco peptide FP, rhodamine, 10 min | Potency, µM (series often up to 61.6 µM), hits mostly inhibitors | 0.44% of 230,000 active | AID 880, 2007; active = well fitted inhibition curve with a large enough effect, not every such curve was filed as active; inactive = no such curve, though single readings can be large or run the other way; note: nearly all actives have a fitted effect of over 30% in size
JMJD2E inh – qHTS Assay for Inhibitors of Human Jumonji Domain Containing 2E (JMJD2E). Potency, µM (series often up to 57.1 µM), actives largely listed as inhibitors. Lysine-specific demethylase 4E (Homo sapiens), B2RXH2. 1.6% of 230,000 active. JMJD2E catalytic domain, FDH-coupled NADH fluorescence (FDH is formaldehyde dehydrogenase); note: nearly all actives have a fitted effect of over 50% in size
Target sequence (B2RXH2 1-337 limits assumed): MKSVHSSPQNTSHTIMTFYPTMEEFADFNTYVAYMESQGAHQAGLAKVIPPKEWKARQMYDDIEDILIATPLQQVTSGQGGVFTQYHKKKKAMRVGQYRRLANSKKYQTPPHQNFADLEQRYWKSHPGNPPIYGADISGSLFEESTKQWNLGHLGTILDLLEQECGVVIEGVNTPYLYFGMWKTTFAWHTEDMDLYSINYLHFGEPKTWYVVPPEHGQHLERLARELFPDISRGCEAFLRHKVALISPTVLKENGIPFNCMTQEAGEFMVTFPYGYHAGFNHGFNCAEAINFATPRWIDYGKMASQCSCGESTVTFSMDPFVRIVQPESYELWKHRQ
Of the large screens only hits and unclear results are named; the others gave an inactive call; ! = not active in a repeat. Unless noted, calls come from the whole dose curve; as a rule, active = well fitted curve in the direction sought with a large enough effect; inconclusive = small, poorly fitted or top-dose-only effect, or another doubt; inactive = no such curve, though single readings can be large; an effect the other way counts as inactive or inconclusive.

COc1ccc(NS(=O)(=O)c2cccc(C(=O)N/N=C(\C)c3ccncc3)c2)cc1	none (no result: HTT cytoprotect)
CC1CCC(C(C)C)C(OP(=O)(c2ccccc2)C(O)c2ccncc2)C1 (centres undefined)	JMJD2E inh 17.8µM
S=C(NCCN1CCOCC1)Nc1cccc2ccccc12	HTT aggregate 3.55µM, JMJD2E inh inconclusive
N#C/C(=C\c1ccc(O)c(O)c1)C(=O)N1CCCC1	JMJD2E inh 14µM
CC(=O)CCS(=O)(=O)c1ccc(Oc2ccc(S(=O)(=O)CCC(C)=O)cc2)cc1	HTT aggregate inconclusive
O=C1c2ccccc2-c2n[nH]c(=O)c3ccc(N4CCCCC4)c1c23	HTT aggregate 20µM
CSC1=NC(=O)/C(=C\c2cccc3ccccc23)S1	HTT aggregate inconclusive, VDR inh 79.4µM
Cc1cc(C)c(S(=O)(=O)ON2C(=O)c3ccccc3C2=O)cc1C	HTT aggregate inconclusive, VDR inh 32µM, JMJD2E inh inconclusive
Fc1ccccc1-c1csc(=Nc2cccnc2)n1CC1CCCO1 (centres undefined)	none
Cn1c(-c2ccccc2)c(C(=O)CC#N)c2ccccc21	none
CC(=O)Nc1sc(N/N=C\c2cccc(Cl)c2)nc1-c1cccs1	VDR inh 7.1µM
Cc1oc2ccc(O)c(CN3CCN(C)CC3)c2c1C(=O)Nc1cccc(Cl)c1C	none (no result: HTT cytoprotect, HTT aggregate, Coupling enz, RGS12 GoLoco inh, JMJD2E inh)
Clc1ccc(-n2nnc(-c3nccs3)n2)cc1Cl	JMJD2E inh 12.6µM
Cc1ccc2[nH]c(=O)c(-c3nc4cc(C)ccn4c3NCc3ccco3)cc2c1	JMJD2E inh 3.16µM
CC(=O)OC[C@@H]1O[C@H](CCO/N=C\[C@@H](C)[C@H](OCc2ccccc2)C(C)C)C=C[C@@H]1OC(C)=O	none (no result: HTT aggregate, VDR inh, RGS12 GoLoco inh, JMJD2E inh)
O=C(NCc1ccco1)c1ccccc1NS(=O)(=O)c1cccs1	none
COc1cccc(NC(=O)CN2C(=O)c3cccc4cccc2c34)c1	none (no result: HTT cytoprotect, HTT aggregate, Coupling enz, RGS12 GoLoco inh, JMJD2E inh)
COc1cc(/C=C2/C(=O)NN(c3ccc(Cl)c(Cl)c3)C2=O)cc([N+](=O)[O-])c1O	VDR inh 56µM (no result: HTT cytoprotect, HTT aggregate, RGS12 GoLoco inh, JMJD2E inh)
C=CCc1cc(C(=O)N2CCCCC2)ccc1O	HTT aggregate 22µM
CN(C)C(=O)/C(C#N)=C\c1cc(Br)c(Sc2ccc(Cl)cc2)o1	HTT aggregate inconclusive, Coupling enz -51 (no result: HTT cytoprotect)
N#C/C(=C\c1ccc(O)c(O)c1)C(=O)NCCCc1ccccc1	VDR inh inconclusive, JMJD2E inh 3.2µM
O=C(OCn1ncc(Br)c(Br)c1=O)c1ccccc1Cl	HTT aggregate inconclusive, VDR inh 22µM
CC1(C)C2CCC1(C)C(OC(=O)C[n+]1ccccc1)C2 (centres undefined)	VDR inh 22µM
O=C(CCCC(=O)c1ccc(O)cc1)c1ccc(O)cc1	none (no result: HTT cytoprotect, HTT aggregate, Coupling enz, RGS12 GoLoco inh, JMJD2E inh)
CCOc1ccc(N2C(=O)Nc3ccccc3C2(O)C(=O)NCc2ccc(F)cc2)cc1 (centres undefined)	none
CN1CCN(S(=O)(=O)c2cccc(C(=O)Oc3ccccc3Cl)c2)CC1	none (no result: HTT cytoprotect, HTT aggregate, Coupling enz, RGS12 GoLoco inh, JMJD2E inh)
O=C(NCC1CCCO1)c1ccc(CSCc2cccc(F)c2)o1 (centres undefined)	VDR inh inconclusive
COC1=C(OC)C(=O)C(CCCCCCCCCCO)=C(C)C1=O	HTT aggregate inconclusive, Coupling enz -65, VDR inh 45µM
COc1cc(C(=O)NCCSc2ccccc2)cc(OC)c1OC	none (no result: HTT cytoprotect, HTT aggregate, RGS12 GoLoco inh, JMJD2E inh)
CC(C)=CCC/C(C)=C/C=C/C(C)=C/C=C/C(C)=C/C=C/C=C(C)/C=C/C=C(C)/C=C/C=C(\C)CCC=C(C)C	HTT cytoprotect inconclusive, VDR inh inconclusive (no result: Coupling enz, JMJD2E inh)
O=C(Nc1ccc2c(c1)nc1n2CCN(Cc2ccccc2)C1)NC1CCCCC1	Coupling enz -36.6, JMJD2E inh inconclusive
NC(=O)N/N=C/c1c(F)c(F)c(F)c(F)c1F	VDR inh 25µM
CCCCN(CC)CCCNC(=O)c1cn(-c2ccc(OC)cc2)c(=O)c2ccccc12	none (no result: HTT cytoprotect, HTT aggregate, RGS12 GoLoco inh, JMJD2E inh)
COc1cc(OC)c(OC)cc1/C=C(\C#N)C(=O)NCc1cccs1	none (no result: HTT cytoprotect, HTT aggregate, RGS12 GoLoco inh, JMJD2E inh)
C[C@]1(CC/C(=C/CO)CO)[C@H](CO)CC[C@@]23COC(=O)C2=CCC[C@@H]31	none (no result: HTT cytoprotect, HTT aggregate, Coupling enz, RGS12 GoLoco inh, JMJD2E inh)
CCc1ccccc1NC(=O)CN1C(=O)c2cccnc2Sc2ccccc21	none (no result: HTT cytoprotect, HTT aggregate, Coupling enz, RGS12 GoLoco inh, JMJD2E inh)
O=C(Nc1ncc([N+](=O)[O-])s1)c1cccc([N+](=O)[O-])c1	Coupling enz -41
Cn1c(Sc2ccc(Br)cc2)c(C=O)c2ccccc21	HTT aggregate 10µM
O=C(O)Cn1c(C(=O)Nc2nc(-c3ccccc3Cl)cs2)cc2ccccc21	VDR inh 56µM (no result: RGS12 GoLoco inh, JMJD2E inh)
O=C(NNc1nc(=O)c2cccnc2s1)c1ccccc1O	HTT aggregate 7.9µM, JMJD2E inh 14µM
O=C(N/N=C/c1cc(Cl)cc([N+](=O)[O-])c1O)c1ccccc1NS(=O)(=O)c1cccs1	JMJD2E inh 6.31µM
O=C(Cc1ccc(S(=O)(=O)N2CCOCC2)s1)Nc1ccc2c(c1)CCC2	none
CC(C)Oc1ccccc1/C=N/NC(=O)c1ccc(F)cc1	none
CCc1ccc(-n2c(=O)c3c4c(sc3n(CC(=O)NCCCOC)c2=O)CCCC4)cc1	none (no result: HTT cytoprotect, HTT aggregate, Coupling enz, RGS12 GoLoco inh, JMJD2E inh)
COc1cccc(CNc2ccccn2)c1O	none (no result: HTT cytoprotect, HTT aggregate, RGS12 GoLoco inh, JMJD2E inh)
CCOc1ccc(-n2c(=O)c3c4c(sc3n(CC(=O)Nc3cccc(C(F)(F)F)c3)c2=O)CCCCC4)cc1	none (no result: HTT cytoprotect, HTT aggregate, Coupling enz, RGS12 GoLoco inh, JMJD2E inh)
COc1ccc2c(c1)C(=O)C(=O)N2CC1COc2ccccc2O1 (centres undefined)	VDR inh inconclusive (no result: HTT cytoprotect, HTT aggregate, RGS12 GoLoco inh, JMJD2E inh)
CC1(C)C2CCC1(C)C(OC(=O)C[n+]1ccccc1N)C2 (centres undefined)	JMJD2E inh inconclusive
COc1ccccc1N1CCN(CC2CN3C(=O)N(C)c4ccccc4C3=N2)CC1 (centres undefined)	none (no result: HTT aggregate, Coupling enz, JMJD2E inh)
O=C1c2cccc3c(N4CCCCC4)ccc(c23)C(=O)N1c1ccccn1	HTT aggregate inconclusive, JMJD2E inh inconclusive
O=C(O)CSc1nnc2c3ccccc3c3ccccc3c2n1	none (no result: HTT aggregate, Coupling enz, VDR inh, JMJD2E inh)
CCC(=O)NC(c1ccccc1OC)c1ccc2cccnc2c1O (centres undefined)	HTT aggregate 3.2µM, JMJD2E inh 25µM
COc1ccc2cc3c(N)nn(C(=O)Cc4ccccc4OC)c3nc2c1	HTT aggregate 4.5µM
Cc1cc(-c2csc(NC(=O)c3ccc(S(=O)(=O)N(C)C)cc3)n2)c(C)n1-c1ccccc1	JMJD2E inh 28µM
